Data as given in PubChem BioAssay (NCATS).
Inconclusive results are not listed. Activity calls are given as the source filed them. Unless noted, calls come from the whole dose curve; as a rule, active = well fitted curve in the direction sought with a large enough effect; inconclusive = small, poorly fitted or top-dose-only effect, or another doubt; inactive = no such curve, though single readings can be large; an effect the other way counts as inactive or inconclusive.

How the values were obtained:
[1] = AP1 Signaling Pathway (AID 357; active = well fitted curve in either direction with a large enough effect, not every such curve was filed as active;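 note: ME-180 reporter cells stimulated with EGF at its EC50 level; % is set by controls: 0 for no effect and ±100 for the full control effect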)
Procedure, shortened: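 Modulation of EGF-driven AP-1 transcription was assessed with a beta-lactamase reporter in ME-180 cells. Compound and EC50 EGF were co-incubated 5 hours at 37 °C before 2.5-hour CCF4 loading at room temperature and dual-emission reading.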

[2] = Stat Signaling Pathway (AID 446; active = well fitted curve in either direction with a large enough effect, not every such curve was filed as active;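 note: ME-180 cervical cancer cells given 40 pM IL-6 alongside compound; SIE-controlled beta-lactamase reporter measured as 460/530 nm FRET emission ratio; % is set by controls: 0 for no effect and ±100 for the full control effect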)
Procedure, shortened: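 Reporter line: ME-180 cervical carcinoma, SIE-beta-lactamase. Treatment: compound with 40 pM IL-6, 5 hrs, 37 C, in low-serum OPTI-MEM with 10 mM HEPES pH 7.3. Detection: 460/530 nm fluorescence.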

[3] = molecular target: Glucocorticoid receptor (Homo sapiens) (UniProt P04150); test: GR-EFC Redistribution (AID 451; calls by dose curve; note: potency is the fitted concentration of half-maximal effect); details: CHO-K1 GR-EFC translocation, beta-gal luminescence, 2 h
Procedure, shortened: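 CHO-K1 cells stably expressing nuclear-localized β-gal enzyme acceptor and GR fused C-terminally to the enzyme donor fragment; ligand-driven nuclear translocation restores β-gal by complementation. Compounds titrated up to 46 uM final, 2 h at 37 °C; luminescence read.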

[4] = molecular target: Mitogen-activated protein kinase 10 (Mus musculus) (UniProt Q61831); test: JNK3 AlphaScreen Assay (AID 530; active = well fitted curve in either direction with a large enough effect, not every such curve was filed as active;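 note: kinase came from lysate of stimulated human HepG2 cells; signal reports phosphorylation of biotinylated GST-cJun 1-79 at Ser73 with 10 µM ATP; % is set by controls: 0 for no effect and ±100 for the full control effect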)
Procedure, shortened: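 Inhibitors reduce antibody binding to phosphorylated biotin-cJun, lowering AlphaScreen luminescence. Lysates from HepG2 cells pre-activated by IL-1beta plus TNF-alpha supplied JNK3; compounds were titrated.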

[5] = molecular target: Guanine nucleotide-binding protein G(i) subunit alpha-1 (Homo sapiens) (UniProt P63096); test: qHTS Assay for Inhibitors of RGS12 GoLoco Motif Activity (Green Fluorophore) (AID 879);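 note: 0% = labeled peptide with Gαi1 and full inhibition = labeled peptide alone without protein; negative values mean loss of peptide binding seen as reduced polarization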
Procedure, shortened: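 Fluorescence polarization assay: 50 nM Gαi1 with 10 nM FITC-labeled RGS12 GoLoco peptide in 10 mM Tris pH 7.5, 150 mM NaCl, 0.1 mM GDP, 0.05% NP40, 10 min at room temperature with compound.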

[6] = molecular target: Pyruvate kinase (Leishmania mexicana) (UniProt Q27686); test: qHTS Validation Assay for Inhibitors of Leishmania Mexicana Pyruvate Kinase (AID 945);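 note: 0% = DMSO only neutral control wells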
Procedure, shortened: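 Read-out: luminescence from PKLight stop/detection reagent, data normalized to DMSO. Reaction: 0.2 nM E451W LmPYK, 0.5 mM PEP, 0.1 mM ADP, pH 7.2, 1 h room temperature.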

[7] = molecular target: Pyruvate kinase PKM (Homo sapiens) (UniProt P14618); test: qHTS Assay for Activators of Human Muscle Pyruvate Kinase (AID 954; active = well fitted curve in the direction sought with a large enough effect, not every such curve was filed as active;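 note: 0% = uninhibited enzyme and -100% = no enzyme or full thiadiazolimine inhibition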)
Procedure, shortened: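 Human PKM2 activity is measured as ATP generation, detected by luciferase-coupled luminescence. The enzyme (0.1 nM) acts on 0.5 mM PEP and 0.1 mM ADP for 1 h at ambient temperature; data are normalized to uninhibited and full-inhibition wells.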

[8] = molecular target: Alpha-galactosidase (Coffea arabica) (UniProt Q42656); test: Counterscreen for Glucocerebrosidase Inhibitors: qHTS Assay for Coffee Bean alpha-Galactosidase at pH 4.5 (AID 957);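 note: plate controls were enzyme alone for no effect and no enzyme for full effect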
Procedure, shortened: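 Coffee bean enzyme (2 nM) with 80 uM 4-methylumbelliferyl alpha-D-galactopyranoside in 50 mM citric acid, 0.005% Tween-20, pH 4.5, 20 min at room temperature; compounds 0.7 nM–77 uM. Stopped at pH 10, fluorescence 365/440 nm; AC50 from Hill fits.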

[9] = molecular target: Alpha-galactosidase A (Homo sapiens) (UniProt P06280); test: Counterscreen for Glucocerebrosidase Inhibitors: qHTS Assay for Human alpha-Galactosidase at pH 4.5 (AID 992); note: 0% is about no effect
Procedure, shortened: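 Quantitative HTS: compounds tested from 0.7 nM up to 77 uM against 2 nM enzyme with 80 uM 4-MU alpha-D-galactopyranoside. The 20 min room-temperature reaction is stopped with 1M NaOH/1M glycine, pH 10.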

[10] = molecular target: alpha-glucosidase (Oryza sativa, rice) (UniProt Q653V4); test: Counterscreen for Glucocerebrosidase Inhibitors: qHTS Assay for Rice alpha-Glucosidase at pH 5.0 (AID 997);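 note: 0% = full activity with enzyme and -100% = basal without enzyme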
Procedure, shortened: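 Rice alpha-glucosidase (4 nM final) with 400 uM 4-methylumbelliferyl-alpha-D-glucopyranoside in citrate buffer pH 5.0, 20 min at room temperature, stopped at pH 10; fluorescence 365/440 nm, compounds 0.7 nM–77 uM, AC50 from Hill fits.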

[11] = molecular target: Ubiquitin carboxyl-terminal hydrolase 1 (Homo sapiens) (UniProt O94782); test: Inhibitors of USP1/UAF1: Pilot qHTS (AID 504865); note: nearly all actives have a fitted effect of over 35% in size; note: potency is the fitted concentration of half-maximal effect
Procedure, shortened: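 Enzyme-free wells gave the negative control, while test wells held 1nM USP1/UAF1 preincubated with compound for 15 min at room temperature. Ub-Rho at 150nM final started the reaction, and fluorescence at 480/540 nm was recorded kinetically.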

[12] = molecular target: Luciferin 4-monooxygenase (Photinus pyralis) (UniProt P08659); test: Biochemical firefly luciferase enzyme assay for NPC (AID 624030);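 note: purified P. pyralis luciferase at 10 nM with luciferin and ATP substrate; 0% = DMSO and -100% = full luciferase inhibition by PTC124 control; nearly all actives have a fitted effect of over 70% in size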
Procedure, shortened: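 Counter-screen for direct inhibition of the luciferase enzyme by approved-drug library compounds, run at 10 nM enzyme in 50 mM Tris acetate (final). Luminescence was read within 5 min of enzyme-buffer addition and normalized to PTC124 versus DMSO (0%).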

[13] = qHTS profiling for inhibitors of Plasmodium falciparum proliferation (AID 504749);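 note: 0% = DMSO vehicle and full inhibition = artemisinin control; nearly all actives have a fitted effect of over 60% in size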; details: P. falciparum in erythrocytes, SYBR Green DNA, 72 h, at 28.7 µM (top of the series)
Procedure, shortened: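 Parasite proliferation within erythrocytes, 72 h exposure. Endpoint: SYBR Green I fluorescence after overnight lysis at room temperature. Controls: 0.29 uM artemisinin, DMSO.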

[14] = Primary qHTS for inhibitors of SARS-S pseudo-typed particle cell entry (AID 1479145; calls by dose curve; note: nearly all actives have a fitted effect of over 45% in size); details: outcome: dose series up to 57.1 µM unless noted
[15] = Primary qHTS for Huh7 cytotoxicity: counterscreen for inhibitors of MERS-S pseudotyped particle cell entry (AID 1479147; calls by dose curve); details: outcome: dose series up to 57.1 µM unless noted
[16] = Primary qHTS for inhibitors of MERS-S pseudo-typed particle cell entry (AID 1479149; calls by dose curve; note: nearly all actives have a fitted effect of over 60% in size); details: outcome: dose series up to 57.1 µM unless noted
[17] = Primary qHTS for Vero E6 cytotoxicity: counterscreen for inhibitors of SARS-S pseudo-typed particle cell entry (AID 1479150; calls by dose curve); details: outcome: dose series up to 57.1 µM unless noted
[18] = Counterscreen for APE1 Inhibitors: Fluorescent Dye Displacement Validation Assay (AID 1707);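 note: plate controls were ThO with dsDNA and no compound for no effect and ThO without dsDNA for full effect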
Procedure, shortened: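 Compounds are scored by their ability to displace Thiazole Orange (250 nM) from a 50 nM TAMRA-tagged duplex bearing a tetrahydrofuran abasic site. Buffer is 50 mM Tris-HCl pH7.5, 50mM NaCl, 2 mM MgCl2, 0.01% Tween-20.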

[19] = molecular target: 3',5'-cyclic-AMP phosphodiesterase 4B (Homo sapiens) (UniProt Q07343); test: qHTS Assay for Inhibitors of PDE-IV (AID 607; active = well fitted activation curve with a large enough effect in the main read-out, with a control signal flat, not every such curve was filed as active; note: % of control where 0% means no effect)
Procedure, shortened: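 Cell-based read-out of cAMP via a modified cyclic nucleotide-gated channel and membrane potential dye (535/590 nm) in HEK293 cells expressing PDE4 endogenously. Compounds tested up to 22.9 uM final; 100 uM RO 20-1724 reference.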

Pyruvate kinase (Leishmania mexicana), sequence (Q27686 2-499 E452W): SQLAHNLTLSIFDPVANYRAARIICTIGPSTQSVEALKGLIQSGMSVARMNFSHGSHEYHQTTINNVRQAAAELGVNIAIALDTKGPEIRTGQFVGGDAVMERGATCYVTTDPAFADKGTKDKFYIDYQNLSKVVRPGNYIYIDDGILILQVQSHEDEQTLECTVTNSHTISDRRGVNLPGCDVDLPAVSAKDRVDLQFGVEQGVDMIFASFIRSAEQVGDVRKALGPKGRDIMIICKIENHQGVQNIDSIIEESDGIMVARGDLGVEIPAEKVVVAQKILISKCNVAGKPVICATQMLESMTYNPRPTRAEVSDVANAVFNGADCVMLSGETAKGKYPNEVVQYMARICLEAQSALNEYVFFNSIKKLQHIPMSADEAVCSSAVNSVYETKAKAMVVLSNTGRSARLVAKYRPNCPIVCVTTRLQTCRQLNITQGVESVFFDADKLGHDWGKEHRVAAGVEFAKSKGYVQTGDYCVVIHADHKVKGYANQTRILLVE
Ubiquitin carboxyl-terminal hydrolase 1 (Homo sapiens), sequence (O94782 whole entry, looked up): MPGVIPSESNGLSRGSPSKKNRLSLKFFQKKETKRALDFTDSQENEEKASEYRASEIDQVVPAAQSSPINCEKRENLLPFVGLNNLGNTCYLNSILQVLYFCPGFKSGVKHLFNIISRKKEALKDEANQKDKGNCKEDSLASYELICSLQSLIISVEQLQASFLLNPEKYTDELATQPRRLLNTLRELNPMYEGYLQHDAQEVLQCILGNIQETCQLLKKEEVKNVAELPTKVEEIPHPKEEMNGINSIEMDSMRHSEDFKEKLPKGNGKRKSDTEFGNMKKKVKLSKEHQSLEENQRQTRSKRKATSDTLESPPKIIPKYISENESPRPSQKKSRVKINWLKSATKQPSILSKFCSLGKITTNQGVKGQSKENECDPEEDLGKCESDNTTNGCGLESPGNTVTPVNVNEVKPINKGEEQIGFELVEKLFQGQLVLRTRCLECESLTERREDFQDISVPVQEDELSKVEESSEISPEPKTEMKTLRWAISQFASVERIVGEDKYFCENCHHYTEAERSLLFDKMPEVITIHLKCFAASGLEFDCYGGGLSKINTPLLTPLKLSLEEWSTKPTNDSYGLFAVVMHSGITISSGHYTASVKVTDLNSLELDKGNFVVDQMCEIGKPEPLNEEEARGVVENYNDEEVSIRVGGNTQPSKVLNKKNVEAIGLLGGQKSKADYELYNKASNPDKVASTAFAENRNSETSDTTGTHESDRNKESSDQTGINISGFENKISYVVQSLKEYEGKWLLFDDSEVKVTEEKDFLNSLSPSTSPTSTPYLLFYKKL
Pyruvate kinase PKM (Homo sapiens), sequence (P14618 whole entry, looked up): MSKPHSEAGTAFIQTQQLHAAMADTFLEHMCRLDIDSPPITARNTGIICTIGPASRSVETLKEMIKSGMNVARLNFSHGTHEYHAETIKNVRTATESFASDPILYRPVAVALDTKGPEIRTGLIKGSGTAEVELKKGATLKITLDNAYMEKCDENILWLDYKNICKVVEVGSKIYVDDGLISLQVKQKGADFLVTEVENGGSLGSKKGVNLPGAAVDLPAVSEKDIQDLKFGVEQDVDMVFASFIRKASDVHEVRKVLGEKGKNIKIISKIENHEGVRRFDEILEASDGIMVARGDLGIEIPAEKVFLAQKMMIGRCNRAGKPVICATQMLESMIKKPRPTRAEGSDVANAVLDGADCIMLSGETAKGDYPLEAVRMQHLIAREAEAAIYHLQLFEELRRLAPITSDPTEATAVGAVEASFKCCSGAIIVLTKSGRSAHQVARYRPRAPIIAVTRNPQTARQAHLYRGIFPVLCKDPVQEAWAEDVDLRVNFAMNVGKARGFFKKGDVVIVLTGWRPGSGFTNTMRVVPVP
Luciferin 4-monooxygenase (Photinus pyralis), sequence (P08659 whole entry, looked up): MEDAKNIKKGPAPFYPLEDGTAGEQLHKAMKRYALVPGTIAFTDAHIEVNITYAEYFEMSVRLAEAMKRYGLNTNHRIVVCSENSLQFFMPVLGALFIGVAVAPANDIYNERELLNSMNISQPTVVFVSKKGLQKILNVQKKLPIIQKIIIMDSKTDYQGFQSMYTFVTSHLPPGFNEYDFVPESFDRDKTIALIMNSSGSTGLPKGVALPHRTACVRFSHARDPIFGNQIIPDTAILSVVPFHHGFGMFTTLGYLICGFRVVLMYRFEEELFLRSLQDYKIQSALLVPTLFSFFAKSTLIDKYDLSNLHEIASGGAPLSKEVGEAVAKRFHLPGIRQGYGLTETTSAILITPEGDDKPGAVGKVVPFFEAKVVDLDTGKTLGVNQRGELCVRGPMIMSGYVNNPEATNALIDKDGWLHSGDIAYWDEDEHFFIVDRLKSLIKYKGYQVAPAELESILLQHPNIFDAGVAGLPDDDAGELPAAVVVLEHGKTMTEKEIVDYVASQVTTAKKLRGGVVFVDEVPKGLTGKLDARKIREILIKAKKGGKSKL
Alpha-galactosidase (Coffea arabica), sequence (Q42656 whole entry, looked up): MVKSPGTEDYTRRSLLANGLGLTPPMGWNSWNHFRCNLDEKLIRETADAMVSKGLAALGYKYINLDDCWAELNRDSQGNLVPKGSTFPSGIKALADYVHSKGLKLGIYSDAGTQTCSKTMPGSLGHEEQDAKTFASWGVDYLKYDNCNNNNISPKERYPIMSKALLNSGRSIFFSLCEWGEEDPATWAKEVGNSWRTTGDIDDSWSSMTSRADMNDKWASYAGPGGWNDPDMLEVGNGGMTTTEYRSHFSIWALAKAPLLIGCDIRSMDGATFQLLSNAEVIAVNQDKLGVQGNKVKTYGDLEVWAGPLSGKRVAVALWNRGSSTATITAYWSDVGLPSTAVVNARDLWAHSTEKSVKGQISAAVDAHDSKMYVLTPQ
Guanine nucleotide-binding protein G(i) subunit alpha-1 (Homo sapiens), sequence (P63096 whole entry, looked up): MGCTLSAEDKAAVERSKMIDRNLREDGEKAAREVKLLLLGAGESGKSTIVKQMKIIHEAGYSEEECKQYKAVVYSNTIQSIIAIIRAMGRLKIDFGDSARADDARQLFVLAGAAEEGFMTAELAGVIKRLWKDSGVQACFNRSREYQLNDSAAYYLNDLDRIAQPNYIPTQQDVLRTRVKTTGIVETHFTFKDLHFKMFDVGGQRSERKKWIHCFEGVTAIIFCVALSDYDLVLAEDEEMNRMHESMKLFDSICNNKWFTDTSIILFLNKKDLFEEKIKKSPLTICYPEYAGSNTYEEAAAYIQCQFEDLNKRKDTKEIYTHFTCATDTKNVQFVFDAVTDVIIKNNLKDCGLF
Alpha-galactosidase A (Homo sapiens), sequence (P06280 whole entry, looked up): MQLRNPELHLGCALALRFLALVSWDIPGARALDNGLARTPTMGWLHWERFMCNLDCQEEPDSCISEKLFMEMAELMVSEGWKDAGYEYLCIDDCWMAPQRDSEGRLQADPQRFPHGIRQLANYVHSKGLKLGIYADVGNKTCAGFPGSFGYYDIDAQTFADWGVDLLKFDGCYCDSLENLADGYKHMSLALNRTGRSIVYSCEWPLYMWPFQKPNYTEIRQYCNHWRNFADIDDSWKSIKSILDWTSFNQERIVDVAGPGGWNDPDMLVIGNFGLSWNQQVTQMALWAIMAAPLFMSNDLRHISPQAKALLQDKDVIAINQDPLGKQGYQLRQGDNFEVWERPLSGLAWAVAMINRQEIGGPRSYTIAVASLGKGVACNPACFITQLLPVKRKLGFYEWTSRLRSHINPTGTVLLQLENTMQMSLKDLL
Glucocorticoid receptor (Homo sapiens), sequence (P04150 whole entry, looked up, the tested form may be a part): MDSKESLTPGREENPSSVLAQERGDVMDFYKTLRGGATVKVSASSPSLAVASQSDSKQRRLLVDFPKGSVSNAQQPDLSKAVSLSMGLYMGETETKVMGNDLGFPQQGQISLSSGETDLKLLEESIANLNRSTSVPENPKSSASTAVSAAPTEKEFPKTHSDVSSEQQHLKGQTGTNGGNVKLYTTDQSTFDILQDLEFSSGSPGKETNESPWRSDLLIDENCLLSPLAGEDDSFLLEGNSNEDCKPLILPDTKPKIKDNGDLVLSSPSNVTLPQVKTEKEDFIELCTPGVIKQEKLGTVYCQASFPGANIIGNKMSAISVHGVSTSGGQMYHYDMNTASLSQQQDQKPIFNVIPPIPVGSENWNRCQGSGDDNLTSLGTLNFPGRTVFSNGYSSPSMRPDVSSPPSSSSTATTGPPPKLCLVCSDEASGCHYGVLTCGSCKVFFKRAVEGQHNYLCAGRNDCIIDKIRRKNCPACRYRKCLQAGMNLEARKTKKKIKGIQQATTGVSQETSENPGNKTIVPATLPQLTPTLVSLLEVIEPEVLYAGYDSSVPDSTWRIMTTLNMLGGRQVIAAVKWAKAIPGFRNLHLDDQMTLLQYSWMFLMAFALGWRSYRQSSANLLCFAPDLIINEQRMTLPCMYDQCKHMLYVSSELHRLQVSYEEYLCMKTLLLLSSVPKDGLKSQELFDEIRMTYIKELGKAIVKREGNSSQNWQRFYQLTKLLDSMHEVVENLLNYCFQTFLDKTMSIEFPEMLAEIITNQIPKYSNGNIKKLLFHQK

COc1cc(C=C(C#N)C#N)cc(O)c1O
inactive: outcome [1] | outcome [2] | Potency [3] > 46 µM | outcome [4] | outcome [5] | Potency [6] | outcome [7] | outcome [8] | outcome [9] | outcome [10]

CC(C)(O)C1C2OC(=O)C1[C@]1(O)C[C@H]3O[C@]34C(=O)O[C@H]2[C@]14C (stereo partly specified) (tested in a mixture with another compound)
inactive: Potency [11] | Potency [12] | activity, negative = inhibition ([13]; parasite line A) 14% | activity, negative = inhibition ([13]; parasite line B) -0.69%

C[N+](C)(C)C1CCC(CC2CCC([N+](C)(C)C)CC2)CC1 (stereo unspecified)
inactive: Potency [14] | Potency [15] | Potency [16] | Potency [17]

COc1cc(C[C@@H](C)N)c(OC)cc1I
inactive: outcome [18]

CCN1C[C@]2(C)CC[C@H](O)[C@@]34[C@@H]5C[C@@H]6[C@@H](OC)C[C@@](O)(C5[C@H]6O)[C@@H](C[C@@H]23)[C@@H]14
inactive: outcome [18]

C[C@H]1OC[C@@H](C[N+](C)(C)C)O1
inactive: outcome [1] | outcome [2] | Potency [3] > 46 µM | outcome [4] | outcome [5] | Potency [6] | outcome [7] | outcome [8] | outcome [9] | outcome [10]

Oc1ccc2c3c1O[C@H]1[C@@H](O)CC[C@@]4(O)C(C2)N(CC2CCC2)CCC314 (stereo partly specified)
inactive: Potency [11] | Potency [12] | activity, negative = inhibition ([13]; parasite line A) 12% | activity, negative = inhibition ([13]; parasite line B) 0.575%

CCN(CC)C(=O)N[C@@H]1C[C@@H]2c3cccc4[nH]cc(c34)C[C@H]2N(C)C1
inactive: Potency [12]

CS(=O)(=O)OCC(O)C(O)COS(C)(=O)=O (stereo unspecified)
inactive: Potency [14] | Potency [15] | Potency [16] | Potency [17]

CCCC[N+]1(C)C2CC(OC(=O)C(CO)c3ccccc3)CC1C1OC12 (stereo unspecified)
inactive: Potency [11] | Potency [12] | activity, negative = inhibition ([13]; parasite line A) -8.81% | activity, negative = inhibition ([13]; parasite line B) -5.62%

C[C@]12CC[C@H]3[C@@H](CCC4C[C@H](O)CC[C@@]43C)[C@@H]1CC[C@@H]2O (stereo partly specified)
inactive: outcome [18]

CC[C@@H](CO)NC(=O)[C@H]1C=C2c3cccc4c3c(cn4C)C[C@H]2N(C)C1
active: Potency [11] 35.5 µM
inactive: Potency [19]

CCCCN1C2CCC1CC(OC(c1ccc(F)cc1)c1ccc(F)cc1)C2 (stereo unspecified)
inactive: outcome [5] | Potency [6] | outcome [7] | outcome [8] | outcome [9] | outcome [10] | outcome [18]

CCCCN=C(N)NC(=N)N
inactive: outcome [14] inactive [setting not given] | outcome [15] inactive [setting not given] | outcome [16] inactive [setting not given] | outcome [17] inactive [setting not given]

CCCCCCCCCCCCCCCC(=O)OC[C@@H](O)[C@H]1OC[C@H](O)[C@H]1O
inactive: Potency [14] | Potency [15] | Potency [16] | Potency [17]
